{"source": "PubChem BioAssay (NCATS)", "note": "Records with an inconclusive call do not appear. Where a call stands in place of a potency, no number is given. Activity calls are given as the source filed them. Calls follow the shape of the dose curve; as a rule, active = well fitted curve in the direction sought with a large enough effect; inconclusive = small, poorly fitted or top-dose-only effect, or another doubt; inactive = no such curve, though single readings can be large; an effect the other way counts as inactive or inconclusive.", "data": [{"target": "Protein phosphatase 1D (Homo sapiens) (UniProt O15297)", "sequence (O15297 whole entry, looked up)": "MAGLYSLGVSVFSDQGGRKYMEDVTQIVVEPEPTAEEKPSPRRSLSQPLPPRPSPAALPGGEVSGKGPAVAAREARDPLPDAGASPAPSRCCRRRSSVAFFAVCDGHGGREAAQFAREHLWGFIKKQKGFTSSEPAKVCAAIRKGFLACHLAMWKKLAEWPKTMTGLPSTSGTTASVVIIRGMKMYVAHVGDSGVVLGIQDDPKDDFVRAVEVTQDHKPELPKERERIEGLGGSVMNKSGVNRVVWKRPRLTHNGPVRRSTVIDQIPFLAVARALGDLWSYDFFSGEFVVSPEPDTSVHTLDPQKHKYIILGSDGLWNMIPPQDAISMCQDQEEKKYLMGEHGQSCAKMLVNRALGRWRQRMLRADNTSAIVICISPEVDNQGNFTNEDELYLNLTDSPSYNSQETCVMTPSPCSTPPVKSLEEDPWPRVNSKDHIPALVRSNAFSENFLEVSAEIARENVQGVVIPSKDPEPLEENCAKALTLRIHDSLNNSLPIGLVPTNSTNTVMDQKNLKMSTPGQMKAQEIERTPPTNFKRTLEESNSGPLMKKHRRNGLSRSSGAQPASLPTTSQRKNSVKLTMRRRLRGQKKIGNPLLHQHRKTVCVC", "test": "RapidFire Mass Spectrometry qHTS Assay for Modulators of WT P53-Induced Phosphatase 1 (WIP1) (AID 1347424);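 also: amount of dephosphorylated VEPPL-S-QETFS peptide product formed by WIP1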", "conditions": "WIP1 dephosphorylation of phosphopeptide, RapidFire MS; series mostly up to 63 µM", "how_it_was_run": "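Mass-spectrometric measurement of dephosphorylated peptide after a 5 min room-temperature reaction of 10 nM WIP1 with 2 uM phosphopeptide, following 1 h compound preincubation in 30 mM MgCl2 buffer.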", "values": [{"smiles": "C#Cc1cccc(Nc2ncnc3cc(OCCOC)c(OCCOC)cc23)c1", "Potency": "inactive"}, {"smiles": "Cn1cnc2c(F)c(Nc3ccc(Br)cc3Cl)c(C(=O)NOCCO)cc21", "Potency": "inactive"}, {"smiles": "Clc1ccc(Nc2nnc(Cc3ccncc3)c3ccccc23)cc1", "Potency": "inactive"}]}, {"target": "Protein phosphatase 1D (Homo sapiens) (UniProt O15297)", "test": "Rhodamine-PBP qHTS Assay for Modulators of WT P53-Induced Phosphatase 1 (WIP1) (AID 1347425)", "conditions": "recombinant WIP1, Rhodamine-PBP phosphate fluorescence, real-time; series mostly up to 57.5 µM", "how_it_was_run": "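The read-out is the change in Rhodamine-PBP fluorescence (f1 - f0, ex 525/em 598 nm) as Pi is released, read each minute for 11 min. Final reaction: 5 nM WIP1, 10 uM phosphopeptide VEPPL-pS-QETFS, 10 uM Rh-PBP, 50 mM Tris-HCl pH 7.5, 30 mM MgCl2. Compound was preincubated with enzyme for 1 hour at room temperature.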", "values": [{"smiles": "C#Cc1cccc(Nc2ncnc3cc(OCCOC)c(OCCOC)cc23)c1", "outcome": "inactive"}, {"smiles": "Cn1cnc2c(F)c(Nc3ccc(Br)cc3Cl)c(C(=O)NOCCO)cc21", "outcome": "inactive"}, {"smiles": "Clc1ccc(Nc2nnc(Cc3ccncc3)c3ccccc23)cc1", "outcome": "inactive"}]}, {"tested_on": "not listed separately", "test": "Primary qHTS for inhibitors of La Crosse Virus (LACV) - induced cell death in SH-SY5Y cells (AID 1508616);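 also: top concentration of the series differs between compounds; higher means more rescue of cells from virus-induced death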", "conditions": "SH-SY5Y LACV cytopathicity rescue, ATP luminescence, 6 d; series mostly up to 4.29 µM", "how_it_was_run": "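Rescue of virus-induced death was read as ATPLite luminescence after 6 days at 37C, scaled between DMSO wells with LACV and without virus. Cells were SH-SY5Y, 6000/well, infected at 0.01 MOI after compound addition.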", "values": [{"smiles": "C#Cc1cccc(Nc2ncnc3cc(OCCOC)c(OCCOC)cc23)c1", "outcome": "inactive"}, {"smiles": "Cn1cnc2c(F)c(Nc3ccc(Br)cc3Cl)c(C(=O)NOCCO)cc21", "outcome": "inactive"}, {"smiles": "Clc1ccc(Nc2nnc(Cc3ccncc3)c3ccccc23)cc1", "outcome": "inactive"}]}, {"target": "Calcium and integrin-binding protein 1 (Homo sapiens) (UniProt Q99828)", "sequence (Q99828 whole entry, looked up)": "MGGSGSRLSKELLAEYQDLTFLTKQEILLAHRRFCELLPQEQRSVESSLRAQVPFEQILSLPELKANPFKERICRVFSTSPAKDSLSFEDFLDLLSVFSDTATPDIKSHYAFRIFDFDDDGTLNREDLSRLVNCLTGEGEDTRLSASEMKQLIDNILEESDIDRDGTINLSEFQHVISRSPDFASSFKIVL", "test": "Primary qHTS for Identification of Calcium Integrin Binding Protein 1 (CIB1) Competitor (AID 1508620);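 also: GST tagged CIB1 binding a fluorescein labelled alphaIIb integrin peptide tracer; top concentration of the series differs between compounds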", "conditions": "CIB1-GST / FITC-alphaIIb peptide fluorescence polarization; series mostly up to 57.7 µM", "how_it_was_run": "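Fluorescence polarization competition: CIB1-GST (1 uM final) preincubated with compound 15 min at room temperature, then FITC-labeled alphaIIb peptide (100 nM final) added for another 15 min. Polarization read at Ex 480/Em 540.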", "values": [{"smiles": "CS(=O)(=O)Oc1ccc2c(NC(N)=O)c(C(=O)c3ccc(Cl)cc3Cl)oc2c1", "outcome": "inactive"}, {"smiles": "OCCC#Cc1nc(-c2ccc(F)cc2)c(-c2ccncc2)n1CCCc1ccccc1", "outcome": "inactive"}, {"smiles": "O=C1[C@H](Cc2ccc(O)cc2)N2C(=O)CCN(C(=O)NCc3ccccc3)[C@H]2CN1Cc1cccc2ccccc12", "outcome": "inactive"}, {"smiles": "CCOc1cc(N2CCC(O)CC2)ccc1Nc1ncc2c(n1)N(C)c1ccccc1C(=O)N2C", "outcome": "inactive"}, {"smiles": "CCN(CC)CCCC(C)Nc1nc(C)cc(Nc2ccc3nc(C)cc(N)c3c2)n1", "note": "(centres undefined)", "outcome": "inactive"}, {"smiles": "COc1ccc(-c2ccc3c(N4CCOC[C@H]4C)nc(N4CCOC[C@H]4C)nc3n2)cc1CO", "outcome": "inactive"}, {"smiles": "COc1cc(F)c(F)c(Nc2ccc(I)cc2F)c1NS(=O)(=O)C1(C[C@H](O)CO)CC1", "outcome": "inactive"}, {"smiles": "Oc1cccc(-c2nc(N3CCOCC3)c3oc4ncccc4c3n2)c1", "outcome": "inactive"}, {"smiles": "CC1(C)SCCN(S(=O)(=O)c2ccc(OCC#CCO)cc2)[C@@H]1C(=O)NO", "outcome": "inactive"}, {"smiles": "O=C(O)[C@@H](c1ccc(OCc2ccc3ccccc3n2)cc1)C1CCCC1", "outcome": "inactive"}, {"smiles": "C[C@]12CC[C@H](O)CC1=CC[C@@H]1[C@H]2CC[C@]2(C)C(c3cccnc3)=CC[C@H]12", "outcome": "inactive"}, {"smiles": "CCc1cc(Nc2nccc(-c3c(-c4ccc(OC)c(C(=O)Nc5c(F)cccc5F)c4)nc4ccccn34)n2)c(OC)cc1N1CCC(N2CCN(S(C)(=O)=O)CC2)CC1", "outcome": "inactive"}, {"smiles": "COc1ccc(-c2oc3cc(OC)ccc3c2C(=O)c2ccc(C#N)cc2)cc1", "outcome": "inactive"}, {"smiles": "C#Cc1cccc(Nc2ncnc3cc(OCCOC)c(OCCOC)cc23)c1", "outcome": "inactive"}, {"smiles": "O=C(C=Cc1ccc(/C=C/C(=O)Nc2ccc(C3=NCCN3)cc2)cc1)Nc1ccc(C2=NCCN2)cc1", "outcome": "inactive"}, {"smiles": "Cn1cnc2c(F)c(Nc3ccc(Br)cc3Cl)c(C(=O)NOCCO)cc21", "outcome": "inactive"}, {"smiles": "CN(C)c1ccc(Nc2nc(N)n(C(=O)c3c(F)cccc3F)n2)cc1", "outcome": "inactive"}, {"smiles": "Cc1ccnc(NS(=O)(=O)c2ccc(NC(=O)Nc3ccc(S(=O)(=O)Nc4nccc(C)n4)cc3)cc2)n1", "outcome": "inactive"}, {"smiles": "CCOc1ccn(-c2ccc(F)cc2)c(=O)c1C(=O)Nc1ccc(Oc2ccnc(N)c2Cl)c(F)c1", "outcome": "inactive"}, {"smiles": "CCn1c(-c2nonc2N)nc2cnc(Oc3cccc(NC(=O)c4ccc(OCCN5CCOCC5)cc4)c3)cc21", "outcome": "inactive"}, {"smiles": "CCOc1cc(C=C2C(=O)N(c3ccccc3)N=C2C)cc(Cl)c1OCC(=O)OC", "outcome": "inactive"}, {"smiles": "O=C(Nc1ccc(F)c(C(F)(F)F)c1)Nc1nnc(-c2ccncc2)s1", "outcome": "inactive"}, {"smiles": "COc1cccc2cc(-c3nc(C4CCC(C(=O)O)CC4)n4ncnc(N)c34)[nH]c12", "note": "(centres undefined)", "outcome": "inactive"}, {"smiles": "Clc1ccc(Nc2nnc(Cc3ccncc3)c3ccccc23)cc1", "outcome": "inactive"}]}, {"tested_on": "not listed separately", "test": "Primary qHTS for small molecule stabilizers of the endoplasmic reticulum resident proteome: Secreted ER Calcium Modulated Protein (SERCaMP) assay (AID 1508630); also: potency is read from the fitted curve at half-maximal effect", "conditions": "SH-SY5Y GLuc-SERCaMP (Gaussia luciferase released on ER calcium loss) secretion, thapsigargin, luminescence; series mostly up to 38.4 µM", "how_it_was_run": "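The SH-SY5Y reporter protocol was run at 3 concentrations up to 38.3 uM (primary) or 11 concentrations (follow-up): 16 h compound, 100 nM thapsigargin for 4 h, then extracellular luciferase luminescence.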", "values": [{"smiles": "S=C(NCc1ccc2c(c1)OCO2)N1CCN(c2ncnc3c2oc2ccccc23)CC1", "Potency": "inactive"}, {"smiles": "COc1cc(Oc2ccnc3cc(OC)c(OC)cc23)ccc1NC(=O)NC(C)c1nccs1", "note": "(centres undefined)", "Potency": "inactive"}, {"smiles": "CCOc1cc(N2CCC(O)CC2)ccc1Nc1ncc2c(n1)N(C)c1ccccc1C(=O)N2C", "Potency": "inactive"}, {"smiles": "COc1ccc(-c2ccc3c(N4CCOC[C@H]4C)nc(N4CCOC[C@H]4C)nc3n2)cc1CO", "Potency": "inactive"}, {"smiles": "COc1nc(-c2ccc3c(c2)OCO3)n(-c2ccc(NC(=O)CSc3ccccc3)cc2)n1", "Potency": "inactive"}, {"smiles": "CCCCCCCc1ccc(CCc2cccc(O)c2C(=O)O)cc1", "Potency": "inactive"}, {"smiles": "NC(=O)c1ccc(-c2nc(-c3ccc4c(c3)OCO4)c(-c3ccccn3)[nH]2)cc1", "Potency": "inactive"}, {"smiles": "CC(C)(N)C(=O)N[C@H](COCc1ccccc1)C(=O)N1CCC2(CC1)CN(S(C)(=O)=O)c1ccccc12", "Potency": "inactive"}, {"smiles": "C[C@]12CC[C@H](O)CC1=CC[C@@H]1[C@H]2CC[C@]2(C)C(c3cccnc3)=CC[C@H]12", "Potency": "inactive"}, {"smiles": "CCc1cc(Nc2nccc(-c3c(-c4ccc(OC)c(C(=O)Nc5c(F)cccc5F)c4)nc4ccccn34)n2)c(OC)cc1N1CCC(N2CCN(S(C)(=O)=O)CC2)CC1", "Potency": "6 nM (active)"}, {"smiles": "COc1ccc(-c2oc3cc(OC)ccc3c2C(=O)c2ccc(C#N)cc2)cc1", "Potency": "inactive"}, {"smiles": "C#Cc1cccc(Nc2ncnc3cc(OCCOC)c(OCCOC)cc23)c1", "Potency": "inactive"}, {"smiles": "Cn1cnc2c(F)c(Nc3ccc(Br)cc3Cl)c(C(=O)NOCCO)cc21", "Potency": "inactive"}, {"smiles": "Cc1ccnc(NS(=O)(=O)c2ccc(NC(=O)Nc3ccc(S(=O)(=O)Nc4nccc(C)n4)cc3)cc2)n1", "Potency": "inactive"}, {"smiles": "OC[C@H](Cc1ccccc1)Nc1nc(Oc2ccc3c(c2)CCC3)nc2c1ncn2Cc1ccc(-c2ccccc2)cc1", "Potency": "inactive"}, {"smiles": "NC(=O)C1CCCc2c1[nH]c1ccc(Cl)cc21", "note": "(centres undefined)", "Potency": "inactive"}, {"smiles": "CCOc1cc(C=C2C(=O)N(c3ccccc3)N=C2C)cc(Cl)c1OCC(=O)OC", "Potency": "inactive"}, {"smiles": "O=C(Nc1ccc(F)c(C(F)(F)F)c1)Nc1nnc(-c2ccncc2)s1", "Potency": "inactive"}, {"smiles": "COc1ccc(CC2=NN3C([C@@H](CCc4ccccc4)[C@@H](C)O)=NC(C)C3C(=O)N2)cc1OC", "note": "(some centres undefined)", "Potency": "inactive"}, {"smiles": "Clc1ccc(Nc2nnc(Cc3ccncc3)c3ccccc23)cc1", "Potency": "inactive"}, {"smiles": "O=c1[nH]c(-c2ccc(C(F)(F)F)cc2)nc2c1CSCC2", "Potency": "inactive"}]}]}
